Measured values from ChEMBL document CHEMBL4513160, “CO-ADD screening of MMV (CH) - Small Polar Library”.
Fewer than 10 of roughly 18,000 compounds showed an effect of 50% or more. A selection follows.

The molecules below were run on Pseudomonas aeruginosa (assay: Antibacterial activity against Pseudomonas aeruginosa PAO397 [PAO1 d(mexAB-oprM) d(mexCD-oprJ) d(mexEF-oprN) d(mexJKL) d(mexXY) d(opmH)] (CO-ADD:GN_211); MIC in CAMBH media using NBS plates, by OD(600)). Settings: Concentration 300 ug.mL-1, ASSAY_TEST Inhibition of Bacterial Growth, detection method Absorption (OD600), MEDIA CAMHB, plate type 384well, CORNING #3640, time 18 hr.
Assay type: functional

SMILES	Inhibition [%]
NC1CCCN(c2noc(-c3ccccc3)n2)CC1 (stereo unspecified)	0.95
COCC(=O)Nc1cccc(CN2CCCC2)c1	-2.77
CC(=O)NC1CCN(Cc2ccc(F)c(F)c2)CC1	-27.6
COC(=O)CN1CCCC1=O	5.23
O=C(NCc1nnc2n1CCC2)Nc1cn[nH]c1	21.21
CC(=O)NC(C(=O)Nc1cccc(C)n1)C(C)C (stereo unspecified)	-8.54
COCCCOc1cnc(C#N)cn1	-8.76
CCOCC(=O)N(C)Cc1cccc2cnccc12	-38.69
COc1ccc2c(c1)[C@@H](O)CCC2	-31.22
O=C(CCCc1nccs1)NCC(=O)N1CCCCC1	-6.34
N#Cc1ncc(Cl)cc1Cl	28.39
COc1ccc(C(=O)NCc2ccccn2)cc1F	-44.49
N#Cc1ccc(CN)cc1F	2.48
CCCNC(=O)C1CCN(c2ncccc2C#N)CC1	-18.27
O=C(CCc1ccccn1)NCCn1cccc1	9.1
N[C@@H]1CC[C@@H]1NC(=O)CCn1cc(Cl)cn1	-25.34
CC1(C)C(=O)NCCN1S(=O)(=O)c1ccccc1	-8.7
CC(C)NC(=O)CNC(=O)c1cc2cc(F)ccc2[nH]1	-6.73
Cn1nc(C(=O)Nc2nc(CC(N)=O)cs2)ccc1=O	12.8
CC(C)(C)c1noc(CN2CCSCC2)n1	-15.23
CN(C)C(CNC1=NCCN1)c1ccsc1 (stereo unspecified)	-1.92
CN(C)C1(CNC(=O)c2cn[nH]c2)CCOCC1	-13.75

SMILES	Inhibition [%]
c1ccc(C/N=C2/CCCCCN2)nc1	23.32
CC(C)C(=O)NCc1ccnc(-n2cccn2)c1	10.08
CCOc1cc(C(=O)NC2=NCCS2)ccc1OC	13.17
CCc1cccc(S(=O)(=O)N2CC[C@H](N)C2)c1	-15.97
O=C(c1ccc(C2CCCNC2)cc1)N1CCSCC1 (stereo unspecified)	-23.58
CNc1nnc(SCc2csc(NC(C)=O)n2)s1	-5.82
CCC[C@H]1CN(C(=O)c2csc(NC)n2)C[C@@H]1N	2.64
CC1CCCN(Cc2cc(=O)n(C)c(=O)n2C)C1 (stereo unspecified)	8.23
Cc1csc(N2CCCN(C(=O)c3cnsn3)CC2)n1	-3.72
CC(=O)NCc1cn2c(C)cccc2n1	-5.3
CCCOc1cccc(NCCCS(C)(=O)=O)c1	1.09
CC(C)N(CCOc1ccccc1C#N)CC(N)=O	-27.27
CN1CCC(CN(C)S(=O)(=O)c2ccccc2)CC1	-25.1
CCNC(=O)COC(=O)c1cc(O)nc2ccccc12	-1.47
CCN(C)CCNC(=O)c1cc(C2CC2)[nH]n1	-3.76
CCC(=O)N1CCCN(c2ccncc2Cl)CC1	-2.88
CNc1ccc(N2CCOCC2)nc1	-26.42
CN(C)[C@@H]1CN(C(=O)c2ncccn2)C[C@H]1CO	3.69
COc1cccc(CN(C)CCN(C)C)c1OC	12.2
CCc1nnc(NCCS(=O)(=O)N(C)C)o1	-4.82
COc1ccc(-c2cncc(N)c2)cc1CO	-5.49
Cc1ccc(C(=O)NCCNC(=O)c2ccco2)cc1	-53.65

SMILES	Inhibition [%]
OCc1ccncc1NCC1CCOCC1	8.94
Cc1cc(C)cc(OCC(=O)N2CCNCC2)c1	-0.07
CCN(Cc1[nH]cnc1C)C1CCS(=O)(=O)C1 (stereo unspecified)	6.36
Cc1cc(NC(=O)Nc2ccccn2)n(C)n1	4.35
COCCN(C)C(=O)Nc1cccc(C)n1	-9.37
CC(C)C(=O)Nc1ccc(N2CCOCC2)nc1	4.38
COC(=O)CCCC(=O)N1CCC2(CCCC2)C1	14.7
CN(Cc1ccccc1)C(=O)NC1CCCCNC1=O (stereo unspecified)	-2.06
CC(C)(C)C(=O)Nc1ccc(N2CCNC(=O)C2)cc1	7.8
O=C1CCC(=O)N1CCSc1ccc2ccccc2n1	-6.71
CCC(C)NC(=O)N1CCCN(C2CC2)CC1 (stereo unspecified)	16.96
CC1CN(c2cc(CN)ccn2)CCO1 (stereo unspecified)	10.77
OCc1cc(CNc2ncccn2)ccc1F	6.43
CC(Cn1cccn1)NC(=O)CCc1ccc(F)cc1 (stereo unspecified)	-50.8
CC(CS(C)(=O)=O)NC(=O)C(C)(C)C (stereo unspecified)	-7.14
CC(C)c1nc(CN(CCO)Cc2nccn2C)co1	-7.36
CS(=O)(=O)CC1(CNc2cccc(C(F)(F)F)n2)CC1	-21.2
CC(O)CN(C)c1ncc(Br)cn1 (stereo unspecified)	-40.03
CC(=O)N1CCCn2nc(-c3cccnc3)cc2C1	11.49
CC(C)(C(=O)N1CC[S+]([O-])C(C)(C)C1)c1ccccc1 (stereo unspecified)	12.17
COC(=O)CNc1ccc2ccn(C)c(=O)c2c1	13.73
CO[C@H]1CNCC1NC(=O)Cc1ccc(F)cc1F (stereo partly specified)	11.48

SMILES	Inhibition [%]
CCNC(=O)CSc1nc(C)c(C)n1CCOC	3.04
O=C(CCc1ccc2[nH]ccc2c1)N1CCOCC1	-29.4
CCOc1cccc(NC(=O)c2ccc(C)[nH]c2=O)n1	14.98
NCc1nc2c(s1)CCCC2	-13.62
CCN1CCN(CC(=O)Nc2ccc(C)cc2C)CC1	-4.07
COc1ccc(CNC(=O)C2=COCCO2)cc1OC	2.02
O=C(CN1CCNC(=O)C1)NCCOc1ccccc1	25.17
Cc1cc(=O)n(C)cc1NC(=O)CCc1ccccn1	1.98
COc1cc(CCCN)cc(OC)c1O	4.59
NC(=O)CCC1CCNCC1	-8.79
O=C(CN1CCCC1c1ccco1)N1CCOCC1 (stereo unspecified)	18.12
CC(=O)N1CCN(c2ccc(CN)cc2)CC1	-1.93
CC(C)n1cc(C(=O)NCCN(C)S(C)(=O)=O)cn1	17.41
CC(C)CC(NCCS(C)(=O)=O)c1ccccn1 (stereo unspecified)	6.01
NCC1CCCOC1 (stereo unspecified)	10.08
CC1(C)CN(CC(O)C(F)(F)F)CCO1 (stereo unspecified)	7.85
CC(c1ccc(F)cc1)N(C)C(=O)CCCN (stereo unspecified)	-12.4
COCCNC(=O)NCCc1ccc(C)c(OC)c1	7.38
COc1cc(F)c(C(=O)N[C@@H]2CCNC[C@H]2O)c(F)c1	19.43
CCNc1ncc(C(=O)N[C@@H]2CC[C@@H](N)C2)cn1	21.83
Cn1nc(C(F)(F)F)c(Cl)c1C(=O)N[C@@H]1CCNC1	31.11
NCCN1C(=O)COc2ccccc21	-12.94

SMILES	Inhibition [%]
CC(CC(=O)N1CC[C@H](O)C1)c1cccc(F)c1 (stereo partly specified)	-15.14
O=C(NC1CC1)c1n[nH]c2ccccc12	-5.33
NCc1cc2c([nH]c1=O)CCCC2	4.51
O=C(NCCCN1CCc2ccccc2C1)C1CC1	-1.62
NCC1CCN(c2cnn(CC3CCC3)c(=O)c2)CC1	-9.55
C=C(C)CN1CCC(NC(=O)NC2CC2)CC1	-6.54
CCc1nnc(NC2CCOC3(CCOCC3)C2)o1 (stereo unspecified)	8.44
CN1CCN(C(N)=O)C(c2ccccc2)C1 (stereo unspecified)	4.12
CN1N=C(C(=O)Nc2ccc(Cl)cn2)CCC1=O	8.23
NCC(O)CN1CCc2ccccc2C1 (stereo unspecified)	-6.8
Cn1ccnc1SCCNCC1(O)CNCCOC1 (stereo unspecified)	1.72
Cc1ncccc1CN1CCCCC1(C)C(N)=O (stereo unspecified)	-20.64
CNC(=O)c1ccc(C)c(NC(=O)c2ccco2)c1	-0.03
Cc1ccccc1OCCN1CCC(C(N)=O)CC1	0.98
CN1CCOC(C(=O)Nc2ncc(Cl)s2)C1 (stereo unspecified)	-8.17
COc1ccc(C(N)c2ccncc2)cc1 (stereo unspecified)	-28.12
Cc1ccc(NC(=O)NC2(CCO)CCOCC2)s1	-4.26
NC(=O)NC(=O)CCNS(=O)(=O)c1ccccc1Cl	13.15
CSc1ncccc1C(=O)N1CCCC(C)(C#N)C1 (stereo unspecified)	-17.22
COc1c(CNC(=O)c2cccs2)c(C)nn1C	-17.79
COc1ccccc1OCC(C)N (stereo unspecified)	15.24
CN1CCC(CN(C)Cc2cncs2)C1 (stereo unspecified)	2.31

SMILES	Inhibition [%]
CC(C)OCC(O)CN1CCc2ccc(O)cc2C1 (stereo unspecified)	-14.27
COCCNCCNC(=O)c1ccc(Cl)c(C)c1	-10.19
Nc1ccc(CN2CCN(CC(F)(F)F)CC2)cn1	-9.81
CCOCC(=O)N1C[C@H](CO)C[C@H](CN2CCCC2)C1	-0.69
CC(C)n1nccc1NC(=O)CN(C)Cc1ccco1	9.78
NCC(=O)Nc1ccc2c(c1)CCC2	-42.19
CN(c1ccc(O)cc1)S(=O)(=O)c1ccco1	-8.79
Cc1cc(N(C)C)nc(N2CCCC2C(=O)N(C)C)n1 (stereo unspecified)	-8.5
NC(=O)C1CCN(C(=O)C2CCCO2)CC1 (stereo unspecified)	-13.49
c1nsnc1-c1nc(C2CCCO2)no1 (stereo unspecified)	-21.13
O=C(Cn1cc(Br)cn1)NC1CCc2nccn2C1 (stereo unspecified)	-4.73
CCc1ccc(CN2Cc3cnn(CCO)c3C2)nc1	18.58
Cn1cccc1CNCCNC(=O)c1ccn[nH]1	-19.28
Cc1cc(NC(=O)NCC2CCN(CCO)CC2)no1	13.32
NCCCc1cn[nH]c1	12.47
Cc1nn(C)c(C)c1CCC(=O)NC1CCCNC1=O (stereo unspecified)	6.16
CC1COCCN1Cc1cn2ccccc2n1 (stereo unspecified)	15.25
Cc1cc(C)n(-c2ccc(C(=O)NC(C)(C)C)cn2)n1	9.83
N#Cc1ccc(OC2CCNC2)nc1 (stereo unspecified)	1.63
Cc1cc(CO)ccc1N1CCOCC1	6.45
O=C1CC(N2CCN(Cc3ccccc3)CC2)C(=O)N1 (stereo unspecified)	-12.59
